Test results from the supplement of paper PMC6555819.

Experiments:
Test in all cases: PBM binding z-score (relative to random genomic background probes); higher = stronger binding; sequences stand for … in GC…GCGATTGACAGCGTAGAATGAAGG
[1] = tested on: PPARg:RXRa DBDmut IVT, anti-RXR (DBD mutation: RXRa K156A/R161A, NR concentration 270 nM, RXRa partner concentration 90 nM)
Method in brief: (§1)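 Ligand-free nuclear receptor dimers were bound for 1 h to custom Agilent 4×180K protein-binding microarrays. Detection used antibodies against each partner (one per run). Binding z-scores rest on regression-normalized fluorescence, with random background probes as the reference.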

[2] = tested on: PPARg:RXRa IVT, anti-PPARg (NR concentration 270 nM, RXRa partner concentration 90 nM)
Method in brief: as §1

[3] = tested on: PPARg DBDmut:RXRa IVT, anti-PPARg (DBD mutation: PPARg1 K132A/R137A, NR concentration 270 nM, RXRa partner concentration 90 nM)
Method in brief: as §1

[4] = tested on: PPARg DBDmut IVT, anti-PPARg (DBD mutation: PPARg1 K132A/R137A, NR concentration 270 nM)
Method in brief: as §1

[5] = tested on: PPARg homodimer (NR concentration 180 nM)
Method in brief: as §1

[6] = tested on: PXR:RXRa (NR concentration 270 nM, RXRa partner concentration 90 nM)
Method in brief: as §1

[7] = tested on: PXR homodimer (NR concentration 270 nM)
Method in brief: as §1

[8] = tested on: RARa:RXR (NR concentration 270 nM, RXRa partner concentration 90 nM)
Method in brief: as §1

[9] = tested on: RARa homodimer (NR concentration 270 nM)
Method in brief: as §1

[10] = tested on: RARb:RXRa (NR concentration 270 nM, RXRa partner concentration 90 nM)
Method in brief: as §1

[11] = tested on: RARb homodimer (NR concentration 270 nM)
Method in brief: as §1

[12] = tested on: RARg:RXRa (NR concentration 270 nM, RXRa partner concentration 90 nM)
Method in brief: as §1

[13] = tested on: RARg homodimer (NR concentration 270 nM)
Method in brief: as §1

[14] = tested on: RXRa DBDmut IVT, anti-RXR (DBD mutation: RXRa K156A/R161A, NR concentration 90 nM)
Method in brief: as §1

[15] = tested on: RXRa homodimer (NR concentration 180 nM)
Method in brief: as §1

[16] = tested on: THRa:RXRa (NR concentration 90 nM, RXRa partner concentration 90 nM)
Method in brief: as §1

[17] = tested on: THRa homodimer (NR concentration 90 nM)
Method in brief: as §1

[18] = tested on: VDR homodimer (NR concentration 270 nM)
Method in brief: as §1

| Sequence | PBM binding z-score [1] | PBM binding z-score [2] | PBM binding z-score [3] | PBM binding z-score [4] | PBM binding z-score [5] | PBM binding z-score [6] | PBM binding z-score [7] | PBM binding z-score [8] | PBM binding z-score [9] | PBM binding z-score [10] | PBM binding z-score [11] | PBM binding z-score [12] | PBM binding z-score [13] | PBM binding z-score [14] | PBM binding z-score [15] | PBM binding z-score [16] | PBM binding z-score [17] | PBM binding z-score [18] |
| --- | --- | --- | --- | --- | --- | --- | --- | --- | --- | --- | --- | --- | --- | --- | --- | --- | --- | --- |
| GATACAGGGTCAGCTAGAGTCCAGAGTATGGAAA | 1.24 | 2.05 | 0.791 | 0.0344 | 1.83 | 4.14 | -0.0221 | 4.01 | 0.0956 | 3.84 | 3.02 | 5.59 | 4.41 | 1.39 | 4.32 | 2.88 | 0.377 | 1.58 |
| CCGACTGGGACAGAAAGGTTACCATACCATCCGG | 0.593 | 1.09 | -0.448 | -0.875 | 1.09 | 1.01 | 0.0178 | 1.63 | -0.302 | 1.47 | 2.12 | 1.37 | 0.963 | -0.641 | 1.61 | 1.19 | -0.195 | -0.17 |
| TTTACAGGGTCAAAGGCCAGAGTACGAATGTCGA | 3.26 | 5.18 | 1.93 | 1.36 | 1.8 | 4.41 | 0.247 | 6 | 1.16 | 4.52 | 3.46 | 5.91 | 5.11 | 3.13 | 6.94 | 3.63 | 0.893 | 2.97 |
| ATCTCTAGGTAAAATTTCAGTGAATCCCGAGGAT | 1.67 | 1.35 | 0.773 | 1.87 | 0.138 | -0.0385 | -0.0342 | 0.0546 | 0.744 | 0.377 | -0.0962 | 0.558 | 0.537 | 0.113 | 0.367 | 0.328 | 0.331 | -0.51 |
| AGTCAAAGTCCAGGACGAGGTAACGTAAAGCACG | -0.362 | -0.000589 | 0.282 | 0.0417 | -0.362 | -0.248 | -0.347 | -0.00617 | -0.392 | 0.916 | 0.381 | 0.451 | 0.688 | -0.0759 | 0.28 | 1.89 | 1.14 | -0.089 |
| CTACCAAGGTGAACAAGTTCGTTGATTACTATTC | 2.33 | 2.42 | 0.0227 | 0.729 | 0.895 | 2.81 | 4.46 | 0.986 | 0.313 | 1.55 | 1.3 | 0.877 | 1.02 | 2.17 | 0.747 | 1.9 | 0.959 | 3.6 |
| GCTATCAGGCCATTTGGGTCACTCAATGACGGGC | 2.06 | 2.59 | -0.109 | -0.362 | 0.448 | 1.01 | 0.354 | 1.2 | -0.0153 | 1.87 | 2.39 | 1.19 | 1.66 | 0.754 | 0.858 | 2.55 | 1.57 | 0.781 |
| TCTAGTTGGTCAATGGTCACACACTCGAAATGCG | 2.15 | 2.54 | 0.677 | 1.19 | 1.32 | 0.698 | -0.0663 | 0.893 | 0.846 | 1.62 | 1.54 | 1.02 | 1.31 | 1.16 | 0.996 | 0.262 | 0.437 | 0.178 |
| TCTAGTTGGGCAAAGGTCACACACTCGAAATGCG | 2.75 | 5.71 | 0.687 | 1.14 | 5.11 | 5.64 | 1.26 | 6.56 | 2.44 | 5.1 | 5.01 | 6.49 | 5.87 | 1.44 | 7.41 | 3.99 | 1.54 | 2.26 |
| TCATATAGGTAACACAGGTGAAAGTCGGCATCTA | 4.65 | 4.09 | 0.968 | 1.6 | 1.38 | 1.15 | 0.735 | 1.5 | 1.19 | 1 | 1.12 | 1.13 | 0.999 | 1.73 | 1.55 | 1.36 | 0.518 | 0.493 |
| CGAACGAGGCCATGAGTTGATAGCAAATGCCGAT | 1.62 | 0.713 | -0.17 | -0.886 | 0.125 | -0.17 | -0.294 | 0.133 | -0.191 | 0.941 | 0.354 | 0.599 | 0.821 | 0.851 | 0.328 | 0.837 | -0.151 | 0.777 |
| CATACAGGGTCAGCTAGGCGAGAGTAGGGACGGC | 1.21 | 2.05 | 0.279 | 0.468 | 1.41 | 1.83 | 0.199 | 3.05 | 0.266 | 4.04 | 3.12 | 4.39 | 4.53 | 1.72 | 4.02 | 3.05 | 1.01 | 0.943 |
| CCTTACGGGTTACTGACAGGTTATAGCATTTGGA | 1.04 | 0.57 | -0.172 | -0.367 | 1.21 | 0.825 | 0.22 | 1.51 | 0.545 | 0.924 | 0.885 | 2.22 | 0.806 | 0.177 | 1.54 | 1.11 | -0.00572 | 0.261 |
| CCGAGCAGGCCAATCTGGGTCACTCAAGGCTTGA | 3.97 | 4.58 | -1.06 | -1.1 | 0.368 | 0.937 | -0.646 | 1.17 | -1.1 | 1.77 | 2.28 | 1.25 | 1.68 | 0.0945 | 1.15 | 3.72 | 0.404 | 0.347 |
| TCTATTAGTCGATTAGGGCAACCGAAACAGCGGA | 2.06 | 1.15 | 1.13 | 0.942 | 0.0705 | 0.419 | -0.106 | 0.574 | 0.642 | 0.697 | 0.367 | 0.53 | 0.468 | 0.914 | 0.681 | 0.811 | 0.361 | 0.0266 |
